An excerpt weighted towards active compounds, which were near 3% of everything screened.
SENP8 block-1: SENP8 protease inhibition | Q96LD8 | purified SENP8, Z-RLRGG-aminoluciferin cleavage, luminescence | inhibition, % at 10 µM | 330,000 tested, 1.2% active; in the data active = inhibition above about 50%
SENP7 block: inhibitors of human SENP7 protease | AID 434973 | 330,000 tested, 1.5% active | inhibition, % at 5 µM | recombinant SENP7, Z-RLRGG-aminoluciferin luminescence, 40 min | Q9BQF6;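 active = inhibition above about 50% at the single test dose, limit read from the data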;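 also: plate controls were DMSO with enzyme for no effect and no enzyme buffer wells for full effect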
Target sequence (Q9BQF6 706-1050 limits assumed): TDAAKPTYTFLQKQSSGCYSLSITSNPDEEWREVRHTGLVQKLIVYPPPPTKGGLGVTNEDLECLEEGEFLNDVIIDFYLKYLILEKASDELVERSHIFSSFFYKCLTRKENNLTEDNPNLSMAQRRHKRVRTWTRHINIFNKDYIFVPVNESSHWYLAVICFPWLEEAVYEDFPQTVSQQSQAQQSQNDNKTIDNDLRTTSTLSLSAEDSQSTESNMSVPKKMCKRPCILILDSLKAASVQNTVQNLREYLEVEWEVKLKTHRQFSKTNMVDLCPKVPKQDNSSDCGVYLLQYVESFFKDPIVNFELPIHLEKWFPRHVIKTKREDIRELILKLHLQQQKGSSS
SENP6 inh: SENP6 protease inhibition; AID 2599; inhibition, % at 10 µM; 330,000 tested, 1.8% active; Q9GZR1; Recombinant SENP6 catalytic domain, aminoluciferin luminescence;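 active = inhibition above about 50% at the single tested dose, limit read from the data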;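 also: plate controls were DMSO wells with enzyme for no effect and DMSO wells lacking enzyme for full effect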
TRAIL sens C8: sensitizes caspase-8 expressing cells to TRAIL | 360,000 tested, 1% active | NB7+C8 cells + TRAIL, ATPlite viability luminescence | inhibition (viability loss, TRAIL sensitization), % at 10 µM | AID 624354;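 active = compounds causing at least 50% loss of cell viability in the single-dose screen, relative to plate controls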
SENP8 block-2: SENP8 (human) protease inhibition | Q96LD8 | recombinant SENP8, Nedd8 substrate fluorescence | inhibition, % at 20 µM | 360,000 tested, 0.64% active | AID 602440; in the data active = inhibition mostly above about 40%, no sharp cut-off; inactive = mostly below about 27%
PPC-1+TRAIL kill: compounds killing PPC-1 cancer cells with TRAIL present (potentiator screen, no TRAIL-free arm) | 220,000 tested, 0.41% active | cell killing (% activity), % at 4 µM or 5 µM | AID 1443 | PPC-1 cells + TRAIL, ATPLite viability luminescence;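 active = cell killing above 50% in the first pass at 4 µM, then a duplicate retest at 5 µM averaging 50% or more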;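 also: plate controls were cells with TRAIL plus DMSO for no effect and medium-only wells lacking cells for full effect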
PPC-1 tox: PPC-1 cell cytotoxicity. shares compounds with PPC-1+TRAIL kill. PPC-1 viability, ATPlite luminescence, overnight. cytotoxicity, % at 5 µM. 1,200 tested, 50% active. AID 1447;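 active = reconfirmed compounds whose average cytotoxicity reaches 50% or more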;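 also: 0% = DMSO-treated cells and 100% = wells holding medium but no cells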
The depositor's hits bear a star.

`O=C(NCCN1CCCC1)c1ccccc1Cl` gave SENP8 block-1 1.6, SENP7 block 0.1, SENP6 inh 0.0, TRAIL sens C8 7.8, SENP8 block-2 17.2 and PPC-1+TRAIL kill 5.2.
CN(C(=S)Nc1ccccc1)c1ccccc1 was read as SENP8 block-1 -3.7, SENP7 block -0.2, SENP6 inh -9.7, TRAIL sens C8 -3.5, SENP8 block-2 23.8 and PPC-1+TRAIL kill 18.5.
Cc1ccc(-c2cc(=O)c3cc(C)ccc3[nH]2)cc1 was read as SENP8 block-1 -0.4, SENP7 block 24.3, SENP6 inh 33.9, TRAIL sens C8 85.5*, SENP8 block-2 -128.2, PPC-1+TRAIL kill 78.8* and PPC-1 tox 79.9*.
O=C(COC(=O)COc1ccc(Cl)cc1)NC1CCCCCC1 was read as SENP8 block-1 -12.9, SENP7 block 12.5, SENP6 inh -6.8, TRAIL sens C8 8.5 and SENP8 block-2 7.4.
CC[C@@H]1CCC[C@@H](O)[C@@H](C)C(=O)O[C@H](C)[C@@H](C)C/C=C(C)/C(OC)=C\C(=O)N(C)C([C@@H](C)CC)C(=O)N(C)[C@@H](C(C)C)C(=O)N(C)[C@@H](COC)C(=O)N2CCC[C@H]2C(=O)N(C)[C@@H](C(C)C)C(=O)N2CCC[C@H]2C(=O)O1 (stereo partly specified) was read as TRAIL sens C8 10.8 and SENP8 block-2 14.0.
`N/C(=N\OC(=O)Cc1cccs1)c1ccc(Cl)cc1` gave SENP8 block-1 -8.7, SENP7 block -0.9, SENP6 inh -2.2, TRAIL sens C8 -2.2, SENP8 block-2 0.0 and PPC-1+TRAIL kill -7.5.
`Cc1ccc(-c2nc3ccccc3[nH]2)cn1` gave SENP8 block-1 5.4, SENP7 block 43.0, SENP6 inh 48.1, TRAIL sens C8 11.9 and SENP8 block-2 -378.7.
`Cc1ccc(S(=O)(=O)Nc2cccc3ncccc23)s1` gave SENP8 block-1 -1.1, SENP7 block 5.4, SENP6 inh 4.9, TRAIL sens C8 27.0, SENP8 block-2 8.8, PPC-1+TRAIL kill 19.6 and PPC-1 tox 30.5.
O=C(NCc1cccnc1)C1CCCN(S(=O)(=O)c2ccccc2)C1 (stereo unspecified) was read as SENP8 block-1 -2.4, SENP7 block 0.9, SENP6 inh -13.2, TRAIL sens C8 16.1, SENP8 block-2 17.8, PPC-1+TRAIL kill 6.6 and PPC-1 tox 9.0.
For Cc1nc2ccc(NC(=O)COc3ccccc3)cc2s1 the results were TRAIL sens C8 17.4, SENP8 block-2 16.5, PPC-1+TRAIL kill 0.6 and PPC-1 tox 2.4.
`O=C(Cn1[nH]c(=O)c2ccccc2c1=O)N1CCN(S(=O)(=O)c2ccc(Cl)cc2)CC1` gave SENP8 block-1 -5.7, SENP7 block 5.1, SENP6 inh 12.8, TRAIL sens C8 -26.7 and SENP8 block-2 2.5.
For CC(=O)N(c1ccccc1C)c1ccccc1C the results were TRAIL sens C8 -4.2 and SENP8 block-2 8.1.
Screening Cc1cc(C(=O)NNC(=O)c2ccc(C)c([N+](=O)[O-])c2)c(C)o1 returned SENP8 block-1 -3.4, SENP7 block 3.8, SENP6 inh -2.3, TRAIL sens C8 -4.6 and SENP8 block-2 -2.1.
Screening CCOC(=O)c1c(C)[nH]c(C(=O)CN(C)CC(=O)Nc2ccccc2C(F)(F)F)c1C returned SENP8 block-1 0.3, SENP7 block -2.3, SENP6 inh -1.9, TRAIL sens C8 2.6 and SENP8 block-2 9.4.
`O=C(COC(=O)c1cc(Cl)cc(Cl)c1)NCc1ccco1` gave SENP8 block-1 -2.3, SENP7 block 3.6, SENP6 inh -4.4, TRAIL sens C8 -0.3 and SENP8 block-2 -1.0.
For COCCNC(=O)C1(C)CCCN(C(=O)c2ccc3snnc3c2)C1 (stereo unspecified) the results were TRAIL sens C8 -0.1 and SENP8 block-2 12.9.
For Fc1ccccc1-c1ccc(/C=N/Nc2nc3ccccc3[nH]2)o1 the results were SENP8 block-1 -15.5, SENP7 block -13.5, SENP6 inh 3.3, TRAIL sens C8 78.8*, SENP8 block-2 -397.9, PPC-1+TRAIL kill 79.8* and PPC-1 tox 77.7*.
COc1cc(NCc2ccccc2)c2ncn(C(C)C)c2c1 was read as SENP8 block-1 4.8, SENP7 block 5.5, SENP6 inh 2.0, TRAIL sens C8 -1.4 and SENP8 block-2 21.9.
